Assay results published in the supplement of paper PMC6555819.

Legend:
Experiment in all cases: PBM binding z-score (relative to random genomic background probes); higher = stronger binding; sequences stand for … in GC…GCGATTGACAGCGTAGAATGAAGG
[1] = system: PPARg:RXRa DBDmut IVT, anti-RXR (DBD mutation: RXRa K156A/R161A, NR concentration 270 nM, RXRa partner concentration 90 nM)
Outline: (§1)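 For binding z-scores, the reference was random background probes on custom Agilent 4×180K protein-binding microarrays. These arrays were incubated 1 h with ligand-free nuclear receptor dimers in PBS pH 7.4, 2% milk, 0.02% Triton X-100, 1 mM DTT, 0.2 mg/mL BSA and 0.4 mg/ml salmon testes DNA. Fluorescence was scanned after antibody detection of each partner (one per run) and regression-normalized.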

[2] = system: PPARg:RXRa IVT, anti-PPARg (NR concentration 270 nM, RXRa partner concentration 90 nM)
Outline: as §1

[3] = system: PPARg DBDmut:RXRa IVT, anti-PPARg (DBD mutation: PPARg1 K132A/R137A, NR concentration 270 nM, RXRa partner concentration 90 nM)
Outline: as §1

[4] = system: PPARg DBDmut IVT, anti-PPARg (DBD mutation: PPARg1 K132A/R137A, NR concentration 270 nM)
Outline: as §1

[5] = system: PPARg homodimer (NR concentration 180 nM)
Outline: as §1

[6] = system: PXR:RXRa (NR concentration 270 nM, RXRa partner concentration 90 nM)
Outline: as §1

[7] = system: PXR homodimer (NR concentration 270 nM)
Outline: as §1

[8] = system: RARa:RXR (NR concentration 270 nM, RXRa partner concentration 90 nM)
Outline: as §1

[9] = system: RARa homodimer (NR concentration 270 nM)
Outline: as §1

[10] = system: RARb:RXRa (NR concentration 270 nM, RXRa partner concentration 90 nM)
Outline: as §1

Sequence | PBM binding z-score [1] | PBM binding z-score [2] | PBM binding z-score [3] | PBM binding z-score [4] | PBM binding z-score [5] | PBM binding z-score [6] | PBM binding z-score [7] | PBM binding z-score [8] | PBM binding z-score [9] | PBM binding z-score [10]
TGTCAAAGCTCAAAGGTAACGTAAGTATCCACAC | -0.538 | 0.996 | 0.525 | 0.434 | -0.0175 | 0.078 | -0.43 | 0.683 | -0.12 | 0.692
ACTAGTAGGCCAAGGGTCACTCAAGATTAGTCCG | 5.4 | 6.33 | 0.82 | 1.01 | 2.17 | 3.24 | -0.0548 | 4.2 | 0.166 | 3.61
TAGCCTAGGTCATAGGGCCAGTATAGTACGCATC | 1.41 | 2.83 | 0.326 | -0.841 | 1.14 | 1.45 | -0.088 | 2.37 | -0.213 | 3.75
TCTAGTTGGTCACGGGGGTCACACACGACGGGTA | 3.49 | 5.43 | 6.78 | 6.87 | 4.67 | 5.72 | 2.32 | 6.59 | 2 | 4.07
ACTAGTTGGTCAGCTGAGGTCACACAAAATTCGG | 1.6 | 2.89 | 0.792 | 0.409 | 3.4 | 5.63 | 2.18 | 4.78 | 1.17 | 3.87
CCTAGCAGGCGAGGGTCACTCAAGCATTTCGCTT | 0.277 | 0.13 | -1.61 | -1.34 | 0.73 | 1.63 | -0.241 | 2.62 | -0.425 | 2.29
CAAAGTAGGTCACGAAAGGTCAAAGTCGAATGAC | 8.95 | 9.16 | 2.49 | 0.871 | 5.21 | 7.05 | 2.22 | 7.43 | 4.05 | 5.68
CCTTACGGGTCACGGTTATAGCACGGGTGGTACG | 3 | 4.79 | 0.0456 | -0.518 | 2.07 | 3.68 | -0.0861 | 4.84 | 0.629 | 4.37
GATACAGGGTCAAGGCCAGAGTACGCGTATTGAT | 2.82 | 3.95 | 1.08 | 0.22 | 1.95 | 3.88 | 0.227 | 4.46 | 0.587 | 4.44
CGAACTATGTCAAGGACAGTGAATCTCCGCACGC | 3.57 | 2.11 | -0.346 | 0.361 | 0.224 | -0.112 | 0.37 | 0.29 | 0.0991 | 0.88
ATATGTAGGTTACCGGGTCATTCAGTTTGCGCAT | 8.02 | 8.28 | 6.4 | 4.2 | 3.3 | 4.35 | 9.95 | 4.52 | 0.996 | 2.76
CCTTACAGGTCACGAGGTTATAGCACGACGAGCG | 5.46 | 6.09 | 1.32 | 1.39 | 3.54 | 4.58 | 0.719 | 5.38 | 1.27 | 5.31
CCTTACGGGTCCCTGACAGGTTATAGCATTTGGA | -0.486 | -0.544 | -1.04 | -1.23 | 0.149 | -0.106 | -0.274 | -0.0622 | 0.466 | 0.205
CTAACTAGGTCACCGGAAGGTCAAAGTCCGCATG | 8.81 | 9.32 | 3.69 | 4.14 | 5.86 | 6.02 | 2.05 | 7.24 | 1.84 | 5.55
TCATATAGGTAATAAAGGTGAAAGTCGGCATCTA | 3.99 | 3.74 | 0.942 | 1.43 | 2.01 | 1.34 | 0.488 | 2.02 | 1.77 | 1.6
CCTTACGGGTCAAGGTTATACCACGGGTGGTACG | 1.19 | 3.53 | -0.379 | -0.205 | 3.33 | 3.49 | 0.498 | 4.11 | 1.71 | 4.21
GCATACGGGTCAAAGGTTATAGCATGAATAGAAT | 4.64 | 6.5 | 1.34 | 2.31 | 3.95 | 6.29 | 0.519 | 8.51 | 0.512 | 4.49
CCTACTGGGCCACTCAGAGGTCATTGATCATATG | 5.13 | 5.18 | -0.186 | -0.561 | 1.94 | 5.1 | 1.83 | 4.46 | 0.374 | 3.28
TATTGTAGATCAAAGGTTAAGAAAGCCGAAGCCT | 1.27 | 4.2 | 1.1 | 1.23 | 1.87 | 2.16 | 0.399 | 3.1 | 0.703 | 2.07
TCTAGCAGGCCATAGGGTCACTCAAGAGGTACGG | 1.23 | 1.69 | -1.22 | -0.48 | 0.644 | 2.43 | -0.246 | 3.69 | 0.229 | 2.75
CAAAGTAGGTCACCGGAAGGTCAAAGTCCGCATG | 8.84 | 9.1 | 4.14 | 2.62 | 6.69 | 6.22 | 1.73 | 7.55 | 2.1 | 5.39
TTACCAAGGTGAAGGTCGTGGATCCCTCTGTAGA | 2.23 | 3.55 | -0.363 | 0.188 | 0.731 | 1.53 | -0.1 | 2.38 | -0.307 | 2.4
GCTGCTAGGTCAACTGATGGTCAGCTAAAGCTCG | 4.92 | 4.19 | -0.0375 | -1.12 | 1.55 | 1.66 | -0.596 | 3 | 0.346 | 4.26
TCTGCTAGGTCAGGTGGTCAGCTAACGAGCTGCC | 2.43 | 2.96 | -0.185 | -0.486 | -0.444 | 0.451 | -0.687 | 1.18 | -1.1 | 3.38
TAGCCAAGGTCATTCAGGGGCCAGTATAGAAAGC | 1.73 | 3 | 1.11 | 0.966 | 3.14 | 4.91 | 1.43 | 5.72 | 0.389 | 5.06

Sequence | PBM binding z-score [1] | PBM binding z-score [2] | PBM binding z-score [3] | PBM binding z-score [4] | PBM binding z-score [5] | PBM binding z-score [6] | PBM binding z-score [7] | PBM binding z-score [8] | PBM binding z-score [9] | PBM binding z-score [10]
CGTCCAAGCTCAGCAGGTCAGTGAAAGCGACGTG | -0.243 | -0.249 | -0.634 | -0.872 | -0.131 | 0.0588 | -0.688 | 0.234 | -0.706 | 1.45
GCTTACGGGTCAAAGGTTACAGCATGAATAGAAT | 5.26 | 6.43 | 2.32 | 2.26 | 5.3 | 6.45 | 0.418 | 8.5 | 1.16 | 4.7
CCTAGTTGGTCAGGTGGTCACACACCGGATATGA | 0.0405 | 0.926 | -0.00343 | -0.318 | 1.26 | 0.174 | 0.369 | 0.505 | 1.18 | 1.25
TGGCCTAGGTCATGGGCCAGTATACCACGCGAAC | 0.46 | 2.6 | 0.17 | -0.783 | 0.937 | 1.04 | -0.935 | 2.31 | -0.155 | 3.82
CCTACAGGGCCAAAGGTCATTGATTCCAATGCTC | 0.88 | 4.29 | 0.0481 | -0.141 | 5.51 | 5.66 | 2.27 |  | 2.39 | 4.63
ACTCGGAGGGCAAAGGTCAGAGCTACGCCAGTGA | 2.2 | 4.71 | -0.0277 | -0.839 | 5.97 | 5.61 | 0.191 |  | 0.823 | 4.93
CCTTACGGGTCAAGGTTATATCACGGGTGGTACG | 1.74 | 3.78 | 0.607 | 0.522 | 2.64 | 3.63 | 0.951 |  | 0.89 | 4.15
CGTCCAAGGTCAGTGAGGTCAGTGAATGCCGAGT | 3.14 | 3.83 | -0.101 | -0.804 | 3.15 | 5.76 | 11.8 |  | 0.545 | 5.51
CAAACTAGGTCAAAGGTCAAAGACGAGCCAACCA | 8.8 | 9.63 | 6.19 | 7.03 | 8.08 | 7.17 | 1.87 | 9.19 | 4.59 | 5.96
TTACCAAGGTGAAAGGTCATTGATGCACGCCTTG | 2.98 | 6.12 | 1.63 | 2.28 | 5.67 | 6.35 | 2.25 |  | 2.09 | 4.86
TCTAGTTGGTTACGGAGGTCACACACGACGGGTA | 1.85 | 2.98 | 1.22 | 0.724 | 3.22 | 4.22 | 1.44 |  | 2.34 | 3.25
CGTCCAAGGTCATAAGAGGTCAGTGAAGACAGAT | 3.48 | 4.2 | 2.03 | -0.112 | 7.68 | 7.11 | 7.52 |  | 4 | 5.47
ATCGAAAGGTCGACGAGTTGAGTATACACCGTTT | 0.59 | 1.57 | 1.03 | 0.857 | 1.26 | 3.23 | 1.84 |  | 0.451 | 3.7
TTACAAAGGTGAAAGGTCGTTGATGCACGCCTTG | 3.36 | 5.57 | 1.51 | 1.12 | 2.94 | 5.11 | 0.77 |  | 0.833 | 4.25
CGTCAAAGTTCAACTAATGTAACGTAAAGCACGC | 0.546 | 1.56 | 0.963 | 2.3 | 3.42 | 4.97 | 5.1 |  | 2.42 | 5.23
CAAACTAGGTCACGAAAGGGCAAAGTCGAATGAC | 8.03 | 9.13 | 2.95 | 1.67 | 4.28 | 5.85 | 0.485 | 5.03 | 2.03 | 4.99
TCTCGGAGGACACGAAAGGTCAGAACTCGACATC | 1.63 | 1.22 | -0.541 | -0.269 | 3.91 | 4.08 | 0.978 |  | 2 | 3.83
CCTAGTTGGCCAAGGTCACACACGCTATAGGTAC | 1.76 | 2.66 | 0.582 | 0.0264 | 2.66 | 3.85 | 1.93 |  | 1.5 | 3.8
TAGCCTAGGTCATTCAGGGGTCAGTATAGAAAGC | 2.45 | 3.97 | 1.25 | 0.527 | 9.82 | 5.72 | 1.35 |  | 2.26 | 4.81
ATACCAAGGTTATCGTGAGGTCGTTGATACTAAC | 0.718 | 1.31 | 1.06 | 0.559 | 1.6 | 4.73 | 2.85 |  | 1.45 | 2.47
ATATGTAGGTTACATCCGGGTCTTTCAGGCTATG | 7.37 | 7.42 | 1.99 | 3.12 | 1.13 | 0.703 | 0.192 | 0.794 | 0.548 | 1.21
TCTTGTAGGTCAAAGGTTAAGAAAGCCGAAGCCT | 7.87 | 8.59 | 1.61 | 1.68 | 3.23 | 5.44 | 0.389 |  | 0.512 | 5.12
CCTACTGGGCCAAAGGCCATTGATTCCAATGCTC | 3.67 | 4.27 | -1.16 | -0.289 | 0.544 | -0.131 | -0.371 | 0.0662 | -0.609 | 0.924
GCTAGTAGGTCAGTAAAAGGTCACACACCGGTCG | 7.2 | 7.29 | 3.2 | 3.78 | 6.95 | 5.97 | 1.43 |  | 2.9 | 5.4
